GRIN3A LBD mod: NR3A (human) ligand-binding domain modulation | Tm shift relative to glycine control, % at 25 µM | NR3A LBD differential scanning fluorimetry, Tm shift; 0% = protein alone, 100% = glycine-bound protein | hit rate 2.5% among 340,000;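 active = melting temperature shift of at least 10% of the positive control shift, at one fixed dose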
esBAF inh: SWI/SNF esBAF complex inhibition; mouse ES cells, Bmi1-luciferase knock-in reporter, 24 h; 100% = twice the neutral-well signal; reporter increase, % at 12.5 µM; hit rate 2% among 350,000; AID 602393; in the data active = activation above about 40%;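 also: a rise in the Bmi1 reporter signal indicates esBAF inhibition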
SMARCA2 act: activators of SMARCA2 function; MG213 cells, MMTV-luciferase reporter, dexamethasone, overnight; activation, % at 9.1 µM; hit rate 1% among 370,000; in the data active = activation above about 7.8%
SKN-1 block: blocks SKN-1 activity in C. elegans. C. elegans VP596 Pgst-4::GFP/RFP ratio, acrylamide-induced, 24 h. inhibition, % at 21.8 µM. hit rate 0.49% among 360,000;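 active = interference check ratio from 0.5 to 1.5 plus GFP to RFP signal ratio inhibition reaching or exceeding a fixed threshold, cut at about 30% in these data, passing the limit was not always enough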
Vif inh: inhibitors of HIV Vif; HEK293T cells, Vif self-association by quenched fluorescence, imaging, 24 h; inhibition, % at 7.49 µM; hit rate 0.35% among 340,000; in the data active = inhibition above about 50%, passing the limit was not always enough
NadD inh: blocks S. aureus nicotinate mononucleotide adenylyltransferase; inhibition, % at 20 µM; purified NadD enzyme, colorimetric absorbance read-out; AID 602399; hit rate 0.78% among 360,000; in the data active = inhibition above about 26%
Numbers stand for hits; 0 = inactive; - = no result shown. This is a sample that favours compounds with a hit; in the whole collection about 5.2% have one here.

SMILES | GRIN3A LBD mod | esBAF inh | SMARCA2 act | SKN-1 block | Vif inh | NadD inh
Cc1ccc(NC(=O)c2ncn(CC(=O)N[C@H](C)c3cccc4ccccc34)n2)cc1C | 18.5 | 0 | 0 | 0 | - | 0
Cc1ccc(NC(=O)c2ccc(Br)o2)cc1S(=O)(=O)N(C)C | 0 | 55 | 0 | 0 | 0 | 0
c1ccc(-n2ncc3c(NCCN4CCCCC4)ncnc32)cc1 | 0 | 0 | 0 | 0 | 0 | 0
COc1ccc(S(=O)(=O)Nc2cccc3c2O[C@H](CN(C)S(=O)(=O)c2ccc(C)cc2)[C@@H](C)CN([C@@H](C)CO)C3=O)cc1 | - | 0 | - | - | - | -
CNc1cncc(-c2cnn(CC(C)C)c2)n1 | - | 43 | 0 | 0 | 0 | 0
Cc1cccc(Nc2nnc(SCC(=O)Nc3cccc(S(=O)(=O)N4CCCCC4)c3)s2)c1 | 15 | - | 0 | 0 | 0 | 0
CN(CCCN1CCOCC1)C(=O)c1cc(COc2ccc(F)cc2F)on1 | 0 | 0 | 0 | 0 | 0 | 0
CCC(=O)N1C[C@@H](C)[C@H](OC)CN(C)C(=O)c2cc(NC(=O)Nc3cccc(F)c3)ccc2OC[C@H]1C | - | 0 | - | - | - | -
COCC#Cc1ccc2c(c1)O[C@@H](CN(C)C(=O)C1CCC1)[C@H](C)CN([C@@H](C)CO)S2(=O)=O | - | 0 | - | - | - | -
O=C(C[C@H]1CC[C@H]2[C@@H](COC[C@H](O)CN2Cc2ccc(Cl)cc2)O1)NCCc1ccccc1 | - | 0 | - | - | - | -
C[C@@H]1CCCCO[C@@H](CN(C)C(=O)Nc2cccc3ccccc23)[C@H](C)CN([C@@H](C)CO)C(=O)c2cc(NC(=O)Nc3ccc(F)cc3)ccc2O1 | - | 0 | - | - | - | -
CC(=O)Nc1nc(C)c(-c2csc(Nc3ccc(O)cc3)n2)s1 | 0 | 0 | - | 0 | 61 | 0
Cn1nnnc1SCC(=O)N1CCN(c2ccccc2)CC1 | 0 | 0 | 0 | 0 | 0 | 0
N#C/C(=C\c1cccs1)C(=O)c1ccccc1 | 13.9 | - | 0 | 0 | 0 | 0
C/C(=N\NC(=O)c1ccco1)c1ccc(-c2ccccc2)cc1 | 0 | 58.8 | 0 | 0 | 0 | 0
Cc1ccc2c(c1)c1ccc3c(c1n2C)C(=O)C=CC3=O | 0 | 0 | 0 | 0 | 0 | 48
COc1cccc(C(=O)/C=C/Nc2cccc(O)c2)c1 | 13 | 0 | - | 0 | 0 | 0
CCNC(=O)C[C@H]1CC[C@@H](NS(=O)(=O)c2ccc(F)cc2)[C@H](CO)O1 | - | 0 | - | - | - | -
CCC(CC)NC(=O)CO/N=C/c1ccc(Cl)cc1Cl | 0 | - | 7.9 | 0 | 0 | 0
Fc1cccc(Cc2c(-c3ccco3)nc3c4ccccc4ccn23)c1 | - | 72 | 0 | 0 | - | 0
Cc1cc(C(=O)N/N=C/c2ccc(-c3cccc(Cl)c3Cl)o2)n[nH]1 | 13 | - | 0 | 0 | 0 | 0
CCC(CO)Oc1cc(NCc2ccc(Cl)cc2)c2ncn(C(C)C)c2c1 (centres undefined) | 0 | 0 | 0 | 0 | 106 | 0
Cc1ccc(C)c(Cn2nnc3c(=O)[nH]c(C4CCN(S(=O)(=O)c5ccc(S(=O)(=O)NC6CC6)cc5)CC4)nc32)c1 | 12.1 | 0 | 0 | 0 | 0 | 0
O=C(N[C@H]1C=C[C@@H](CC(=O)N2CCOCC2)O[C@H]1CO)c1ccc2c(c1)OCO2 | - | 0 | - | - | - | -
COC(=O)C(C)n1cnc2c(cnn2-c2ccc(Cl)cc2)c1=O (centres undefined) | 0 | 53 | 0 | 0 | 0 | 0
SMILES | GRIN3A LBD mod | esBAF inh | SMARCA2 act | SKN-1 block | Vif inh | NadD inh
O=C(O)c1cccc(N/N=C(\N=Nc2ccccc2)c2ccccc2)c1 | 0 | 0 | 0 | 0 | 0 | 0
Cc1cc(C(=O)N/N=C/c2c(C)[nH]n(-c3ccccc3)c2=O)n[nH]1 | 0 | 0 | 0 | 0 | 0 | 0
CO[C@H]1CN(C)C(=O)c2ccc(NC(=O)c3ccc4c(c3)OCO4)cc2OC[C@H](C)NC[C@@H]1C | - | 0 | - | - | - | -
Cc1cc(NC(=O)c2ccc(-c3ccccc3[N+](=O)[O-])o2)no1 | 0 | 57.0 | 0 | 0 | 0 | 0
O=C(COc1ccc(Cl)cc1Br)NC1CC1 | 0 | 0 | 0 | 0 | 0 | 0
C[C@H](CO)N1C[C@H](C)[C@H](CN(C)C(=O)Cc2cccnc2)Oc2ncc(C#CCc3ccccc3)cc2C1=O | - | 0 | - | - | - | -
C[C@H](O)C#Cc1cnc2c(c1)C(=O)N([C@@H](C)CO)C[C@@H](C)[C@H](CN(C)C(=O)Cc1ccncc1)O2 | - | 0 | - | - | - | -
O=C(NCCc1ccccc1)c1cc2ncc(Br)cn2n1 | 0 | 0 | 8.1 | 0 | - | 0
COc1ccc(CC(=O)Nc2nnc(SCc3ccccc3)s2)cc1S(=O)(=O)N1CCOCC1 | 0 | 0 | 0 | 61 | 0 | 0
O=C(NNS(=O)(=O)c1ccccc1)c1cc2cc3ccccc3nc2s1 | 0 | - | 0 | 0 | 0 | 0
